High-throughput results from PubChem.
Hits are enriched below; roughly 18% of the tested compounds scored in any of these assays.
VP16 counter – inhibits Gal4-VP16 luciferase reporter, ROR gamma counter-screen. hit rate 3.5% among 310,000. Potency, µM (series often up to 53.6 µM), inactives show at the highest dose activity, negative = inhibition, most hits filed as inhibitors. Drosophila S2 Gal4-VP16 UAS-luciferase, luminescence, 20 h;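 further: Gal4-VP16 expression switched on by copper sulfate through the metallothionein promoter; potency means the concentration at half of the fitted maximal effect; nearly all actives have a fitted effect of over 50% in size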
IL-1B inflam inh – inhibitors of inflammasome signaling (IL-1 beta secretion); THP-1 LPS/ATP IL-1B secretion, AlphaLISA, 16 h; active compounds read low; activity change, % at 57.5 µM; hit rate 4.7% among 360,000; in the data active means activity change below about -50%; inconclusive means mostly about -30% to -49%
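Secreted IL-1B measured by AlphaLISA bead assay after 16 h compound exposure of THP-1 cells; compounds (final up to 57.5 uM) added 1 h before LPS (250 ng/mL) and ATP (1.25 mM) stimulation; lower signal means less secretion.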
TDP1 cell CPT – DT40-hTDP1 cell growth loss with CPT; hit rate 12% among 420,000; chicken DT40 Tdp1-/-;hTDP1 cells + 20 nM CPT, ATP luminescence, 48 h; Potency, µM (doses to about 46.2 µM), without a hit: at the top dose activity change, negative = growth inhibition, usual class: inhibitors; further: potency means the concentration at half of the fitted maximal effect; nearly all actives have a fitted effect of over 55% in size
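Cell growth measured by CellTiter-Glo luminescence after a minimum 48 h, 37 C compound exposure with 20 nM CPT in Tdp1-knockout DT40 cells stably expressing hTDP1, seeded 400/well; qHTS titration format.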
LDHA inh – inhibitors of human lactate dehydrogenase A; P00338; hit rate 0.15% among 480,000; activity change, % (values are at about 110 or 230 µM); purified LDHA, NADH/diaphorase-resazurin fluorescence; active compounds read low; in the data active means activity change below about -30%; inconclusive means mostly about -25% to -30%;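 further: plate controls were DMSO wells for no effect and wells without enzyme for full effect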
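Enzyme activity of human lactate dehydrogenase 5 (2 nM; 0.06 mM NADH, 0.2 mM pyruvate, 5 min, RT) is measured via a resazurin/diaphorase fluorescence readout of residual NADH.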
DT40 TDP1 no CPT – qHTS for Inhibitors of human tyrosyl-DNA phosphodiesterase 1 (TDP1): qHTS in cells in absence of CPT; DT40 Tdp1-/- hTDP1 cells, no CPT, ATP luminescence, 48 h; Potency, µM (highest dose often 46.2 µM), without a hit: top-dose activity change, negative = growth inhibition, usual class: inhibitors; hit rate 15% among 420,000; AID 686978, 2013; further: potency means the concentration at half of the fitted maximal effect; nearly all actives have a fitted effect of over 55% in size
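Stably hTDP1-transfected Tdp1-null chicken DT40 cells were treated with library compounds minus camptothecin and grown for at least 48 hr at 37 °C, after which cellular ATP was quantified by luminescence.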
RORg inh – inhibitors of mouse ROR gamma transcriptional activity; P51450; Drosophila S2 Gal4-RORgamma UAS-luciferase reporter, 20 h; Potency, µM (titrated, usually from 53.6 µM), without a hit: at the highest dose activity change, negative = inhibition, most hits filed as inhibitors; hit rate 5.4% among 310,000; further: potency means the concentration at half of the fitted maximal effect; nearly all actives have a fitted effect of over 60% in size
Target sequence (P51450 whole entry, looked up, the tested form may be a part): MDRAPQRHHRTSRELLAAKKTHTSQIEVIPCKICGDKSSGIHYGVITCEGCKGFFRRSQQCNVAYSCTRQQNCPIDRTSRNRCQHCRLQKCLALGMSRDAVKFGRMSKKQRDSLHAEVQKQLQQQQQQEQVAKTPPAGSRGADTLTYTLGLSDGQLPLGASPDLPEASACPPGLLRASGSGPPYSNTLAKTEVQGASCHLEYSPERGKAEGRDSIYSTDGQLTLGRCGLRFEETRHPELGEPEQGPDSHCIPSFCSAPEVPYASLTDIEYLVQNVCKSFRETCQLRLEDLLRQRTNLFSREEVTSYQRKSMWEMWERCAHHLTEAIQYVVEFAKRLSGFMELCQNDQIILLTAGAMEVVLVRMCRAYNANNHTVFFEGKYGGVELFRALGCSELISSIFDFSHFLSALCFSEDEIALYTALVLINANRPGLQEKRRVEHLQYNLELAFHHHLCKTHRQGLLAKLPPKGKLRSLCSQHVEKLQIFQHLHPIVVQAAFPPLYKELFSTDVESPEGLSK
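ROR gamma transcriptional activity was tracked as Gal4-UAS luciferase output in stably transfected Drosophila Schneider cells, with compound added 1 hr before 700 uM copper sulfate induction and a 20 hr ambient-temperature incubation.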
Numbers without * were called inactive; ? = inconclusive; nt = no result given; [ ] = dose if it differs, or a comment. Unless noted, the call rests on the fitted dose curve; in most records, active means well fitted curve in the direction sought with a large enough effect; inconclusive means small, poorly fitted or top-dose-only effect, or another doubt; inactive means no such curve, though single readings can be large; an effect the other way counts as inactive or inconclusive. Unless noted, on the % scale 0 is the no-effect control and ±100 the full control effect.

SMILES	VP16 counter	IL-1B inflam inh	TDP1 cell CPT	LDHA inh	DT40 TDP1 no CPT	RORg inh
Cn1ncc2c(NCc3ccc(F)cc3)ncnc21	nt	nt	?	-0.6	?	nt
CN1CC[C@@]2(CCCN(C(=O)Oc3ccccc3)C2)C1	5.9%	nt	6.8%	nt	0.5%	-5.4%
O=C(N/N=C/c1cccnc1)c1ccc(NC(=O)C(c2ccccc2)c2ccccc2)cc1	6.31µM*	31.1	7.31µM*	-7.2	11.6µM*	-44.2%
CC(C)[C@H]1C(=O)O[C@H](C(C)C)C(=O)N(C)[C@@H](C(C)C)C(=O)O[C@H](C(C)C)C(=O)N(C)[C@@H](C(C)C)C(=O)O[C@H](C(C)C)C(=O)N1C	?	-7.7	3.26µM*	-10.3	4.11µM*	?
CN1CCN(c2csc3ccc(F)cc3c2=O)CC1	nt	nt	4.8%	1.2	-3.1%	nt
OC1CCC(Nc2ccn3nc(-c4cccc(OCc5ccccc5)c4)cc3n2)CC1 (stereo unspecified)	nt	10.9	?	-4.3	?	nt
O=c1[nH]cc(N(CCCl)CCCl)c(=O)[nH]1	4.0%	nt	-17.4%	nt	-14.7%	-29.3%
Clc1cccc(C(c2ccc3nc[nH]c3c2)n2ccnc2)c1 (stereo unspecified)	-5.4%	nt	?	nt	26.6µM*	2.7%
CCCCn1c(=O)c(C(=O)Nc2cnccn2)c(O)c2ccccc21	-14.4%	0.0	2.91µM*	-2.7	5.17µM*	34.4%
O=c1c2ccccc2nc(CSc2ncnc3nc[nH]c23)n1-c1ccc(Cl)c(Cl)c1	-5.5%	12.3	7.08µM*	0.5	10µM*	-4.2%
Cc1ccccc1Cn1cnc2c(oc3ccccc32)c1=O	26.5%	-17.6	?	-1.6	?	3.98µM*
O=C(O)c1cc[c]([Hg][Cl])cc1	nt	-101.1*	0.651µM*	-61.4*	0.92µM*	nt
Cc1nc2cnc(N3CCNCC3)nc2n(C)c1=O	-9.0%	nt	10.2%	nt	-19.0%	3.4%
Cc1ccc2c(c1)[C@]13CCCC[C@@H]1[C@H](C2)N(C)CC3	nt	nt	-4.0%	nt	-19.9%	nt
O=[N+]([O-])c1cc(F)c(N2CCCCCC2)cc1N1CCNCC1	3.6%	-7.9	16.4µM*	-3.6	?	-35.8%
CC(=O)OC(C)(C)/C=C/C(=O)C(C)(O)C1[C@H](O)C[C@@]2(C)C3CC=C4C(CC[C@@H](O)C4(C)C)[C@]3(CO)C(=O)C[C@]12C (stereo partly specified)	-15.1%	-98.1*	0.0184µM*	4.7	0.0103µM*	?
C=CCN1CCN(C(=O)Cc2ccc(Br)cc2)CC1	nt	nt	nt	-6.9	nt	nt
COc1ccc(-c2coc3cc(OC(=O)N4CCOCC4)ccc3c2=O)cc1	-5.8%	0.1	13µM*	-5.7	18.4µM*	15.0%
C/C1=C\[C@@H](C)C/C=C/[C@H]2[C@@H]3O[C@]3(C)[C@@H](C)[C@H]3[C@H](Cc4c[nH]c5ccccc45)NC(=O)[C@]32C(=O)/C=C/C(=O)[C@@H]1O	11.2µM*	-105.0*	0.146µM*	3.7	0.146µM*	5.62µM*
CCC1(c2ccccc2)C(=O)NC(=O)N(C(=O)c2ccccc2)C1=O (stereo unspecified)	11.1%	nt	-18.6%	nt	-21.2%	2.5%
O=C(NCC1CC1)c1cn(Cc2ccccc2)c2ccccc12	nt	nt	nt	-4.3	nt	nt
CC(C)C(C(=O)O)c1ccc(Cl)cc1 (stereo unspecified)	nt	nt	nt	3.2	nt	nt
CCOP(=O)(CCP(=O)(OCC)OCC)OCC.C[CH2][Sn]([Cl])([Cl])[CH2]C	nt	-99.9*	0.731µM*	-13.9	0.82µM*	nt
CCCc1c(C)nc(N2CCN(CC)CC2)[nH]c1=O	nt	nt	nt	-1.1	nt	nt
CN(C)CCNC(=O)c1cccn(Cc2cc(C(F)(F)F)cc(C(F)(F)F)c2)c1=O	9.7%	?	-10.4%	-4.5	-14.4%	0.5%
SMILES	VP16 counter	IL-1B inflam inh	TDP1 cell CPT	LDHA inh	DT40 TDP1 no CPT	RORg inh
CCN(CC)C(=O)c1ccc(NC(=S)NCCOC)cc1	nt	nt	nt	-4.6	nt	nt
O[C@H]1[C@H]2[C@H](O)CCCN2C[C@H]1O	-7.1%	nt	8.0%	nt	-15.9%	-20.0%
CC(C)C1C(=O)N2CCCC2[C@]2(O)O[C@@](NC(=O)[C@@H]3C=C4c5cccc6[nH]cc(c56)C[C@H]4N(C)C3)(C(C)C)C(=O)N12 (stereo partly specified)	-10.2%	nt	9.44µM*	nt	?	6.1%
O=C(CN1CC=C(c2ccccc2)CC1)N(C1CCCC1)C1CCS(=O)(=O)C1 (stereo unspecified)	nt	nt	nt	-4.3	nt	nt
O=C(c1ccc2c(=O)n(Cc3ccc4c(c3)OCO4)c(=S)[nH]c2c1)N1CCC2(CC1)OCCO2	?	8.2	23.1µM*	-8.3	?	12.6µM*
O=C(Nc1ccc(Cl)cc1C(=O)c1ccccc1)c1ccccc1Br	nt	nt	?	2.1	2.91µM*	nt
COc1cc(OC)c(OC)cc1/C=C1/C(=O)NC(=O)N(Cc2ccccc2)C1=O	-2.8%	-15.7	-0.9%	4.8	?	6.0%
Cc1cc(C=C(C#N)C#N)ccc1N1CCCC1	-15.6%	?	?	-6.0	?	?
COc1cc2c(cc1C=O)OCO2	-20.3%	-2.9	2.0%	-0.6	-1.3%	1.5%[10 µM]
Cc1ccc2nc(N)[nH]c(=O)c2c1Sc1ccncc1	-0.3%	nt	?	nt	0.376µM*	14.0%
CC[C@]12CCCN3CCC4(c5ccccc5NC4C(C(=O)O)C1)C32 (stereo partly specified)	-11.0%	nt	?	nt	?	-28.0%
COc1ccc(NC(=O)C2Cc3c(-c4cccc(C(C)=O)c4)ccnc3O2)cc1OC (stereo unspecified)	nt	3.6	3.26µM*	1.9	4.11µM*	nt
Cc1ccccc1N1C(=O)NC(=O)/C(=C\c2ccc3c(c2)CCCN3Cc2ccccc2)C1=O	?	-13.4	-27.0%	0.5	?	0.0%
CC(=O)OC(C)(C)/C=C/C(=O)[C@](C)(O)[C@H]1[C@H](O)C[C@@]2(C)[C@@H]3CC=C4[C@H](C[C@H](O)C(=O)C4(C)C)[C@]3(C)C(=O)C[C@]12C	?	-111.8*	0.0461µM*	-14.6	0.0073µM*	?
